Structures can show the parent of a compound that is named as a salt. A number with no mark means an inactive call.

The test system of the assay is primary human hepatic stellate cells (donor 1). In words: COL1A1 mRNA fold change vs DMSO (normalised to PSMB2); higher = more COL1A1 expression, active = hit call of the paper. The following applies: 48 h. How it is done:
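Secondary qRT-PCR screen in primary human HSCs (donor 1), 384-well plates, with compounds dispensed in quadruplicate and incubated for 48 h. Cells-to-CT lysates were used for multiplexed TaqMan qPCR of ACTA2 or COL1A1 with PSMB2 as reference. Fold changes versus DMSO come from a linear model (Ct_gene ~ Ct_PSMB2 + plate + chemical). A hit is defined as COL1A1 and ACTA2 FC <0.5 (FDR <0.05) with PSMB2 between 0.2 and 2.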
Regarding `Cc1ccc(-c2ccc3c(ccc4sc5c(c43)NC[C@@H](C)NC5=O)n2)cn1` (33.3333 µM), the “COL1A1 mRNA fold change” value was 1.21.

Take `CCN(CC)CCCCNc1ncc2cc(-c3c(Cl)cccc3Cl)c(NC(=O)NC(C)(C)C)nc2n1` (33.3333 µM): the “COL1A1 mRNA fold change” value is 0.425 (active). As to `CCCSc1ccc2[nH]c(NC(=O)OC)nc2c1` [Albendazole] (33.3333 µM), the “COL1A1 mRNA fold change” value was 0.881.

Take `CSc1ccc2c(c1)C(N1CCN(C)CC1)Cc1ccccc1S2` (stereo not given) [Methiothepin maleate] (33.3333 µM): the “COL1A1 mRNA fold change” value is 0.00214. Then `CCN(CC)CC#CCOC(=O)C(O)(c1ccccc1)C1CCCCC1` (stereo not given) [Oxybutynin chloride] (16.9333 µM), with 0.755; and `O=C(O[C@H]1CN2CCC1CC2)N1CCc2ccccc2[C@@H]1c1ccccc1` [Solifenacin succinate] (33.3333 µM), with 0.375 (active).

On to `CN1CCN2c3ccccc3Cc3ccccc3C2C1` (stereo not given) [Mianserin hcl] (25.2333 µM), for which the “COL1A1 mRNA fold change” value was 0.529. Then `OCCN1CCN(CCCN2c3ccccc3Sc3ccc(C(F)(F)F)cc32)CC1` (33.3333 µM), with 0.0645; and `COc1ccc(NS(=O)(=O)c2sc3ccc(Cl)cc3c2C)cc1N1CCNCC1` (33.3333 µM), with 0.0858 (active). As for `CC(/C=C/C(=O)NO)=C\[C@@H](C)C(=O)c1ccc(N(C)C)cc1` [Trichostatin A] (3.33333 µM), the figure is 0.405 (active); as for `Cc1nc2ccc(-n3ncc(C(=O)c4cc5ccccc5[nH]4)c3N)cc2[nH]1` (33.3333 µM), 0.562; as for `CN1CCC(=C2c3ccccc3C=Cc3ccccc32)CC1` [Cyproheptadine] (33.3333 µM), 0.078 (active). Then `CC(C)NCCCn1c(Sc2cc3c(cc2I)OCO3)nc2c(N)ncnc21` (33.3333 µM), with 0.844; and `CCCCCCCCCCCCCCCCn1cc[n+](Cc2ccccc2)c1C` (11.1 µM), with 0.155; and `Cc1nc(Nc2ncc(C(=O)Nc3c(C)cccc3Cl)s2)cc(N2CCN(CCO)CC2)n1` (33.3333 µM), with 0.446 (active). `CCCCc1oc2ccccc2c1C(=O)c1cc(I)c(OCCN(CC)CC)c(I)c1` (33.3333 µM): the “COL1A1 mRNA fold change” value is 0.057 (active).

As to `CN(C)Cc1c(C(=O)NCCOc2ccc(C(=O)NO)cc2)oc2ccccc12` (33.3333 µM), the “COL1A1 mRNA fold change” value was 0.0321 (active).

For `CC[C@@H]1C(=O)N(C)c2cnc(Nc3ccc(C(=O)NC4CCN(C)CC4)cc3OC)nc2N1C1CCCC1` (33.3333 µM), the “COL1A1 mRNA fold change” value is 0.0466. As for `CC(C)c1cc(-c2n[nH]c(=O)n2-c2ccc3c(ccn3C)c2)c(O)cc1O` [Ganetespib (STA-9090)] (33.3333 µM), the figure is 1.04; as for `NC1(c2ccc(-c3nc4ccn5c(=O)[nH]nc5c4cc3-c3ccccc3)cc2)CCC1` (11.1 µM), 0.184. On to `CC(C)(C)c1cc(NC(=O)Nc2ccc(-c3cn4c(n3)sc3cc(OCCN5CCOCC5)ccc34)cc2)no1` [Quizartinib  (AC220)] (11.1 µM), for which the “COL1A1 mRNA fold change” value was 1.01. Then `CCc1cc2c(cc1CC)CC(NC[C@H](O)c1ccc(O)c3[nH]c(=O)ccc13)C2` [Indacaterol Maleate] (33.3333 µM), with 0.0797 (active); and `CN1CCN(C2=Cc3ccccc3Oc3ccc(Cl)cc32)CC1` (33.3333 µM), with 0.416 (active).

Regarding `O=C(c1ccc(/C=C/c2n[nH]c3ccccc23)cc1)N1CCNCC1` (33.3333 µM), the “COL1A1 mRNA fold change” value was 0.0707. As for `CCNC(=O)c1noc(-c2cc(C(C)C)c(O)cc2O)c1-c1ccc(CN2CCOCC2)cc1` (11.1 µM), the figure is 1.09; as for `CN(C)CCC(c1ccc(Br)cc1)c1ccccn1` (stereo not given) [Brompheniramine maleate] (33.3333 µM), 0.705. As for `CNCCC(Oc1ccc(C(F)(F)F)cc1)c1ccccc1` (stereo not given) [Fluoxetine hydrochloride] (33.3333 µM), the figure is 0.114 (active); as for `CNC(=O)[C@@H](Cc1ccccc1)N(C)C(=O)[C@@H](Cc1ccc2ccccc2c1)N(C)C(=O)/C=C/CC(C)(C)N` [Tabimorelin] (33.3333 µM), 0.935; as for `COc1cc2nc(N3CCCN(C)CC3)nc(NC3CCN(Cc4ccccc4)CC3)c2cc1OC` (3.33333 µM), 0.0424 (active). Then `C[C@]12CC[C@H](O)CC1=CC[C@@H]1[C@@H]2CC[C@]2(C)C(n3cnc4ccccc43)=CC[C@@H]12` [Galeterone] (33.3333 µM), with 0.0557.

Regarding `Cc1ccc(NC(=O)c2ccc(CN3CCN(C)CC3)cc2)cc1Nc1nc(-c2cccnc2)cs1` [Masitinib (AB1010, Masivet)] (6.66667 µM), the “COL1A1 mRNA fold change” value was 1.31. Then `CCOC(=O)C1=C(COCCN)NC(C)=C(C(=O)OC)C1c1ccccc1Cl` (stereo not given) (33.3333 µM), with 0.437 (active); and `COc1ccccc1OCCNCC(O)COc1cccc2[nH]c3ccccc3c12` (stereo not given) [Carvedilol] (33.3333 µM), with 0.294. Then `Cc1cnc(-c2cnc(NCCNc3ccc(C#N)cn3)nc2-c2ccc(Cl)cc2Cl)[nH]1` (33.3333 µM), with 1.04. As for `C[C@H]1O[C@@H](O[C@H]2[C@@H](O)C[C@H](O[C@H]3[C@@H](O)C[C@H](O[C@H]4CC[C@@]5(C)[C@H](CC[C@@H]6[C@@H]5C[C@@H](O)[C@]5(C)[C@@H](C7=CC(=O)OC7)CC[C@]65O)C4)O[C@@H]3C)O[C@@H]2C)C[C@H](O)[C@@H]1O` [Digoxin] (33.3333 µM), the figure is 0.0679 (active). As to `c1ccc2c(NCCCCCCCNc3c4c(nc5ccccc35)CCCC4)c3c(nc2c1)CCCC3` [bis(7)-Tacrine] (3.33333 µM), the “COL1A1 mRNA fold change” value was 0.0304 (active). Take `CN1CCC(Nc2ncc3ncnc(Nc4ccc(F)c(Cl)c4)c3n2)CC1` [BIBX 1382 dihydrochloride] (33.3333 µM): the “COL1A1 mRNA fold change” value was 0.00366. As for `Clc1ccccc1CNCC1CCC(CNCc2ccccc2Cl)CC1` (stereo not given) (33.3333 µM), the figure is 0.055. Then `O=C(Nc1cc(C(F)(F)F)cc(C(F)(F)F)c1)c1cc(Cl)ccc1O` (33.3333 µM), with 0.203 (active); and `COC(=O)C[C@](O)(CCCC(C)(C)O)C(=O)O[C@@H]1C(OC)=C[C@]23CCCN2CCc2cc4c(cc2[C@H]13)OCO4` [Homoharringtonine] (33.3333 µM), with 0.0354 (active).
